D2 antag – antagonizes the human D2 dopamine receptor; HEK293 TREx D2 cells, calcium flux, dopamine EC80; hit rate 2% among 340,000; AID 485344; P14416; inhibition, % at 10 µM; in the data active = inhibition above about 30%; inactive = below that, where a call was filed; note: 0% is about no effect
Target sequence (P14416 whole entry, looked up): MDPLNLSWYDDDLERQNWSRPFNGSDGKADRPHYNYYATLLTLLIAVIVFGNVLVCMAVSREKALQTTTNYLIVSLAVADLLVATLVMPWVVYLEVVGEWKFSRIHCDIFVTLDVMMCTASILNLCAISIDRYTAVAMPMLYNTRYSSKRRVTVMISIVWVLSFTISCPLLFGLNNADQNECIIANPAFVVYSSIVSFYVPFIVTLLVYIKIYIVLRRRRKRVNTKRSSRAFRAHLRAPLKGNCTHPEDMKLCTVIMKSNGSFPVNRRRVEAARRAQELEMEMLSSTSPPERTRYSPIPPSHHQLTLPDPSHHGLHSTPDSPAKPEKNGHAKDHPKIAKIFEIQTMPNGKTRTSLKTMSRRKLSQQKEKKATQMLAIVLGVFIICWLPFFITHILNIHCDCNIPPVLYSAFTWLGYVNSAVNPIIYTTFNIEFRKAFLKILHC
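Read-out: kinetic calcium fluorescence (1 cycle/s) in inducible HEK293 T-REx D2 cells after an EC80 dopamine addition that followed 180 s compound preincubation. Loss of the dopamine response indicates antagonism.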
D2 PAM-1 – positively modulates the human D2 dopamine receptor allosterically. hit rate 0.34% among 340,000. potentiation, % at 10 µM. AID 485347. HEK293 T-REx D2, calcium flux, EC20 dopamine potentiation. P14416;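 active = potentiation over 3 SD above the plate norm, cut at about 30% in these data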; note: 0% is about no effect
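Cells plated with tetracycline inducer and held overnight at 30 C; calcium dye loaded 30–90 min at room temperature; baseline taken, compound added and read 180 s; EC20 dopamine then added and read 180 s.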
D2 ag-1 – activates the human D2 dopamine receptor. DiscoveRx PathHunter D2 beta-arrestin, luminescence, 90 min; 100% = 57 uM dopamine signal. activation, % (test concentration not listed). hit rate 0.084% among 360,000; in the data active = activation above about 40%; inconclusive = between about 15% and that limit
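Agonist mode: compounds alone added to overnight-plated D2 PathHunter cells for 90 min at 37 C, with 57 uM final dopamine (EC100) defining full response. Beta-arrestin recruitment detected by chemiluminescent reagent, read after 1 h at ambient temperature.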
D2 PAM-2 – positive allosteric modulators of human D2 dopamine receptor; DiscoveRx D2 beta-arrestin cells, luminescence, 90 min; 100% = 57 uM dopamine signal; P14416; hit rate 0.23% among 360,000; potentiation, % (no concentration beside the values); in the data active = potentiation above about 50%; inconclusive = mostly about 30% to 49%
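PathHunter beta-arrestin assay in DiscoveRx D2 cells. Compounds were added with an EC20 of dopamine (50 nM final) for 90 min at 37 deg C. Luminescence was read 1 h after detection reagent, with 57 uM dopamine as the EC100 control.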
D2 ag-2 – activates the human D2 dopamine receptor | hit rate 0.53% among 340,000 | AID 485358 | activation, % at 2 µM | HEK293 T-REx D2 cells, calcium flux agonist mode | P14416;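 active = activation over 3 SD above normal in the single-dose calcium agonist read, cut at about 30% in these data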; note: 0% is about no effect
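HEK293 Trex D2 cells, tetracycline-induced, o/n 30 C 5% CO2; no-wash Ca dye, RT 30–90 min; 10-cycle baseline, 23 nl cpd added, kinetic Ca read 180 s; agonist hits = positive Ca response.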
Numbers without * were called inactive; ? = inconclusive; nt = not tested or not shown; ! = not active in a repeat. Compounds with a hit are over-represented: about 2.4% of the library has one in this group of screens.

SMILES	D2 antag	D2 PAM-1	D2 ag-1	D2 PAM-2	D2 ag-2
CCN(C(=O)COc1ccccc1)c1nnc(-c2cccnc2)s1	41*	-7	1	-27	-1
Cc1ccc(-c2nc(CS(=O)CC(=O)NCCN(CC(C)C)CC(C)C)c(C)o2)cc1 (stereo not given)	1	106*	-1	-4	-1
Cc1ncc([N+](=O)[O-])n1CCO	38*!	5	-6	-2	0
CCN1CCN(C(=O)c2ccc3c(c2)N(Cc2ccccc2)C(=O)c2ccccc2S3(=O)=O)CC1	40*	-23	-2	-13	0
Cc1ccc(N(CC(=O)NCc2ccc(F)cc2)S(=O)(=O)c2cccs2)cc1	46*	-12	3	1	1
O=C(Nc1ccon1)Nc1ccc(F)cc1F	31*	-3	-2	-1	0
COCCCNC(=O)C1C2C=CC3(CN(Cc4ccc(C)cc4)C(=O)C13)O2 (stereo not given)	39*	15	-1	-12	0
COc1cc2cc(CCO)oc(=O)c2cc1OC	nt	nt	-4	-6	nt
Cc1ccsc1/C=N/NC(=O)c1ccc2ccccc2c1	41*	-21	-2	-17	0
CCc1noc(-c2ccc(N3CCCCC3)c([N+](=O)[O-])c2)n1	nt	21	nt	nt	0
Nc1ccccc1NC1CCCCC1	16	0	-4	-28	0
COc1ccc(CCNC(=O)c2c(O)nc3c(C)cccn3c2=O)cc1OC	nt	15	nt	nt	0
CCc1ccc(NC(=O)CSc2nc3c(c(=O)[nH]2)CN(Cc2ccc(C)cc2)CC3)cc1	nt	3	nt	nt	-2
CCN1C(=O)c2ccccc2Sc2ccc(C(=O)NCCCN(CC(C)C)CC(C)C)cc21	42*	-11	-2	-11	1
O=c1cc(N2CCOCC2)[nH]c(=O)n1-c1ccc(Cl)cc1	41*	-4	-3	-12	0
Cc1cccc(N2CCN(CC(O)COc3ccc(Cl)cc3)CC2)c1 (stereo not given)	58*	-19	0	-54	-1
CN(C)CC/C=C1/c2ccccc2Sc2ccc(Cl)cc21	103*	-26	-6	-36	-1
Cc1c(Cl)cccc1NC(=O)CN1C(=O)COc2ccc(S(=O)(=O)N3CCCCCC3)cc21	nt	3	nt	nt	0
O=C(COC(=O)c1cc[n+]([O-])cc1)Nc1ccc(SC(F)F)cc1	31*	-5	-1	0	1
CCOC(=O)c1[nH]c(C)c(CCC(=O)NCc2ccc(OC(C)C)cc2)c1C	nt	4	nt	nt	0
COc1ccc(-c2nnc(SCC(=O)N(C)C3CCCCC3)o2)cc1OC	nt	nt	nt	nt	0
CCOc1ccc(NC(=O)Cn2c(=O)n(Cc3ccco3)c(=O)c3ccc(C(=O)NC4CCCC4)cc32)cc1	nt	4	nt	nt	0
CC(=O)Nc1cccc(C(=O)N2CCN(S(=O)(=O)Cc3ccccc3)CC2)c1	nt	nt	-8	-2	nt
CC1CC(C)(C)NC(=S)N1CCCC(=O)NCc1ccccc1 (stereo not given)	37*	9	-1	-1	1
O=C(N1CCCCC1)N1CCN(S(=O)(=O)c2ccccc2)CC1	8	70*	1	-13	1
SMILES	D2 antag	D2 PAM-1	D2 ag-1	D2 PAM-2	D2 ag-2
Cc1ccccc1Nc1c(-c2ccc(Cl)s2)nc2cccc(C)n12	nt	-7	nt	nt	0
CCc1ccc(NC(=O)C(CC)n2c(=O)c(C(F)(F)F)nc3ccccc32)cc1 (stereo not given)	nt	7	nt	nt	0
Cn1c(SCC(=O)NCc2ccc(F)cc2)ncc(C(=O)Nc2ccccc2)c1=O	32*	9	-4	-33	0
CC(=O)c1ccc(NC(=O)CSc2nccn2Cc2ccco2)cc1	nt	-1	nt	nt	1
CN1/C(=C\C=C(/C#N)C(=O)Nc2ccc(Cl)cc2)C(C)(C)c2ccccc21	9	-20	-2	-16	40*
Cc1nc(-c2cccc(NC(=O)COc3ccc(Cl)cc3)c2)cs1	70*	-16	-4	-54	0
O=C(Cc1ccccc1)N(Cc1cccnc1)c1nc2ccc(F)cc2s1	nt	-6	nt	nt	2
COC(=O)c1ccc(NC(=O)CN(Cc2ccccc2)S(=O)(=O)c2ccc(Cl)cc2)cc1	nt	-28	nt	nt	6
CCOC(=O)C1=C(CS(=O)(=O)c2ccccc2)NC(=O)NC1c1ccccc1OCC (stereo not given)	36*	-12	-2	-3	0
C/C(=N\NC(=O)c1c(Cl)c(C)nn1C)c1cccc(NC(=O)c2cccc(F)c2)c1	49*	-16	-4	-22	0
COc1cc(OC)cc(-c2nc3nc(C)c(CCC(=O)Nc4ccc(F)cc4F)c(C)n3n2)c1	nt	9	nt	nt	nt
COc1ccc(CNC(=O)Cn2c(=O)nc(-c3ccccc3)c3ccccc32)cc1OC	nt	nt	nt	nt	1
O=C1NCCCc2c1oc1ccc(O)cc21	-17	-7	-4	-15	1
CC(=O)NC/C(C)=N\Nc1ccc([N+](=O)[O-])cc1	3	1	-1	-1	3
COc1ccccc1N1CCN(S(=O)(=O)c2c(C)[nH]c(C)c2C(=O)N2CCCC2)CC1	31*	27	-2	-10	0
CC1CCC(NC(=O)c2cc3c(s2)CS(=O)(=O)C3)CC1 (stereo not given)	41*	11	-2	-10	1
CC1CN(c2c3c(nc4ncnn24)CCCC3)CC(C)O1 (stereo not given)	-2	32*	-3	-22	1
Cc1ccc(-c2nc(C)c(CCNS(=O)(=O)c3ccc(F)c(C(F)(F)F)c3)s2)cc1	nt	nt	nt	nt	-1
Cc1ccc(Cl)cc1N1CCN(CC(O)COCc2ccco2)CC1 (stereo not given)	97*	-24	0	-35	-2
OCC1(Cc2ccccc2)CCCN(Cc2ccc(-c3ccco3)cc2)C1 (stereo not given)	54*	-20	-6	-29	-2
O=C(CCCCCn1c(=O)[nH]c2ccccc2c1=O)N1CCN(Cc2ccc3c(c2)OCO3)CC1	5	-17	3	2	35*
CCOP(=O)(OCC)C(NC(=O)c1cc([N+](=O)[O-])cc([N+](=O)[O-])c1)C(F)(F)F (stereo not given)	-3	-12	?	15	0
CCn1c(=O)c2cc(C(=O)N(CC(C)C)CC(C)C)sc2c2ccccc21	nt	13	nt	nt	0
CCC(C)(C)C1CCC2(CC1)NC(=O)N(CC(=O)N1CCN(c3ccccc3OC)CC1)C2=O (stereo not given)	nt	nt	-3	-16	nt
OCC1(CCc2ccccc2)CCN(Cc2cnc(N3CCCC3)s2)CC1	nt	nt	-3	-34	nt
Cc1cc(NC(=O)CCC(=O)N(CCC(C)C)C(C(=O)NCC2CCCO2)c2ccccc2C)no1 (stereo not given)	-1	-5	-7	-8	1

Source: PubChem BioAssay
